The record followed here is PubChem BioAssay (EPA / NIEHS).

Each structure is given as a SMILES string. Values joined by “and” are separate entries in the source; they are usually repeats but may differ in a detail not shown here. Identical values can stand only once. Some structures have more than one record in an assay (separate samples or runs), and their calls can disagree. Active and inactive are the calls of the source. The calls were made as follows: active = hit-call score of the fitted dose curve at least 0.9, where 1 is the maximum; inactive = score below 0.9.

Experiment [1] can be described thus: ATG_GLI_CIS: Attagene CIS-FACTORIAL HepG2 Assay for human Zinc Finger Protein GLI1 (AID 2282945). The note with it: HepG2, Attagene cis-factorial reporter mRNA, GLI element; actives raise or lower the signal. The method, boiled down:
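HepG2 cells transiently transfected with cis-promoter multiplexed reporter units report endogenous transcription factor activity. After 24 h chemical exposure, reporter mRNA was quantified by RT-PCR, 6-FAM labelling, HpaI digestion and capillary electrophoresis, with bidirectional fitting against DMSO.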

Experiment [2] in a line: ATG_GRE_CIS: Attagene CIS-FACTORIAL HepG2 Assay for human Glucocorticoid Response Elements (GRE) (AID 2282947). The note with it: HepG2 GRE cis-reporter, Attagene multiplex mRNA; actives raise or lower the signal. The method, boiled down:
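HepG2 cells transiently transfected with multiple cis-promoter reporter units measure endogenous TF activity; 24 h compound exposure. Reporter mRNA quantified by RT-PCR, FAM labelling, HpaI digestion and capillary electrophoresis; bidirectional fit vs DMSO baseline.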

A short description of experiment [3]: ATG_ISRE_CIS: Attagene CIS-FACTORIAL HepG2 Assay for human Interferon Regulatory Factor 1 (IRF1) binding to an Interferon-Stimulated Response Element (ISRE) (AID 2282948). The note with it: HepG2 ISRE cis-reporter (Attagene), mRNA transcription readout; actives raise or lower the signal. The method, boiled down:
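Transfected HepG2 (multiple reporter transcription units, cis elements) dosed 24 h. RNA → oligo(dT) RT → PCR → 6-FAM primer extension → HpaI → CE. DMSO = negative control/baseline.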

The nature of experiment [4]: ATG_M_32_CIS: Attagene CIS-FACTORIAL HepG2 Assay for M32 Transcription Factor (Internal Marker) (AID 2282949).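 Also: background control marker of the multiplexed CIS panel rather than a real target.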 The note with it: HepG2 Attagene cis-factorial M32 reporter, mRNA; actives raise or lower the signal. Summed up:
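Internal background marker read-out: RT-PCR/capillary electrophoresis fluorescence of reporter transcripts from transiently transfected HepG2 cells after 24 h chemical exposure. Activity fitted bidirectionally relative to DMSO negative control.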

Experiment [5] is described as follows: ATG_M_06_CIS: Attagene CIS-FACTORIAL HepG2 Assay for M06 Transcription Factor (Internal Marker) (AID 2282950). Particulars: HepG2 Attagene CIS-FACTORIAL M06 internal marker reporter; actives raise or lower the signal. The method, boiled down: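 Terse: HepG2, transient MRTU transfection (FuGene 6), 24 h dosing; total RNA, oligo(dT) RT, PCR, FAM label, HpaI cut, capillary electrophoresis; bidirectional fit vs DMSO baseline; background-control endpoint.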

For experiment [6], the target named is Hypoxia-inducible factor 1-alpha (Homo sapiens) (UniProt Q16665). Put plainly: ATG_HIF1a_CIS: Attagene CIS-FACTORIAL HepG2 Assay for human Hypoxia Inducible Factor 1 (HIF1A) (AID 2282951). The note with it: HepG2 Attagene cis-factorial HIF1a reporter transcription; actives raise or lower the signal. Summed up:
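Endogenous-TF cis reporter readout, human HepG2 cells, 24 h incubation; mRNA detected via RT-PCR and capillary electrophoresis fluorescence; DMSO-normalised bidirectional fitting.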

In experiment [7] the target is Hepatocyte nuclear factor 6 (Homo sapiens) (UniProt Q9UBC0). Put plainly: ATG_HNF6_CIS: Attagene CIS-FACTORIAL HepG2 Assay for human Hepatocyte Nuclear Factor 6 (HNF6) (AID 2282952). The note with it: HepG2 Attagene cis-factorial HNF6 reporter transcription; actives raise or lower the signal. Summed up: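 HepG2 cells transiently transfected with cis-element-driven multiplexed reporter units measuring endogenous transcription factor activity. After 24 h exposure, reporter mRNA quantified by RT-PCR, FAM-labelled fragments and capillary electrophoresis; bidirectional fitting versus DMSO.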

Experiment [8] concerns the target Heat shock factor protein 1 (Homo sapiens) (UniProt Q00613). The experiment is described as follows: ATG_HSE_CIS: Attagene CIS-FACTORIAL HepG2 Assay for human Heat Shock Transcription Factor 1 (HSE) (AID 2282953). The note with it: HepG2 HSE cis-reporter, Attagene RNA transcription; actives raise or lower the signal. Summed up: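 Read-out: fluorescence of reporter-specific RT-PCR fragments separated by capillary electrophoresis. HepG2 carrying transfected cis-element reporter units; 24 h dosing; activity fitted in both directions relative to DMSO baseline.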

Experiment [9] in a line: ATG_MRE_CIS: Attagene CIS-FACTORIAL HepG2 Assay for human Metal Responsive Element (MRE) (AID 2282954). The note with it: HepG2 MRE cis-reporter transcription, Attagene multiplex; actives raise or lower the signal. Summed up: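 HepG2 cells transiently transfected with multiple cis-element reporter units measure endogenous MTF1-driven transcription. After 24 h compound exposure, reporter mRNA is quantified by RT-PCR with 6-FAM labelling, HpaI digestion and capillary electrophoresis; bidirectional fits versus DMSO.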

A short description of experiment [10]: ATG_PBREM_CIS: Attagene CIS-FACTORIAL HepG2 Assay for human Phenobarbital-responsive Enhancer Module (PBREM) (AID 2282955). The note with it: HepG2 PBREM cis-reporter, Attagene multiplexed transcription; actives raise or lower the signal. The method, boiled down: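 Readout: reporter mRNA, fluorescent RT-PCR fragments separated by capillary electrophoresis. System: HepG2 transiently transfected with cis-regulated reporter units. Exposure: 24 h. Analysis: bidirectional, DMSO baseline.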

Experiment [11] concerns the target Paired box protein Pax-6 (Homo sapiens) (UniProt P26367). The experiment is described as follows: ATG_Pax6_CIS: Attagene CIS-FACTORIAL HepG2 Assay for human Paired Box 6 (PAX6) (AID 2282956). Particulars: HepG2 CIS-FACTORIAL PAX6 reporter transcription, RNA readout; actives raise or lower the signal. The method, boiled down: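 Transient MRTU transfection of HepG2 → compound exposure 24 h → TriZol RNA, oligo(dT) RT → PCR, 6-FAM primer extension, HpaI cut → capillary electrophoresis; activity fitted both directions against DMSO.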

A short description of experiment [12]: ATG_PXRE_CIS: Attagene CIS-FACTORIAL HepG2 Assay for human Pregnane X Receptor Element (PXRE) (AID 2282957). The note with it: HepG2 Attagene CIS-FACTORIAL PXRE reporter, mRNA; actives raise or lower the signal. Summed up: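 HepG2 cells transiently transfected with cis-element-driven multiplexed reporter units; after 24 h chemical exposure, reporter mRNA measured by RT-PCR, 6-FAM labelling, HpaI digestion and capillary electrophoresis. Bidirectional fitting relative to DMSO.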

Experiment [13] is described as follows: ATG_PPRE_CIS: Attagene CIS-FACTORIAL HepG2 Assay for human Peroxisome Proliferator-activated Response Element (PPRE) (AID 2282958). Particulars: HepG2 PPRE cis-element reporter, Attagene transcription factor profiling; actives raise or lower the signal. Summed up: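 After human HepG2 hepatoma cells were transiently transfected with cis-promoter reporter constructs, they were exposed to test chemicals for 24 hours. Reporter RNA was then reverse-transcribed, PCR-amplified, FAM-labeled, HpaI-digested and quantified by capillary electrophoresis.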

A short description of experiment [14]: ATG_RORE_CIS: Attagene CIS-FACTORIAL HepG2 Assay for human RAR-related Orphan Receptor Element (RORE) (AID 2282959). The note with it: HepG2 Attagene cis-factorial RORE reporter, mRNA; actives raise or lower the signal. Summed up:
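Measured here: transcript induction of a cis-regulated reporter in HepG2 cells transiently transfected via FuGene 6. After 24 h, RNA was processed by RT-PCR and fluorescent capillary electrophoresis; DMSO defined baseline activity.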

Experiment [15] can be described thus: ATG_Sox_CIS: Attagene CIS-FACTORIAL HepG2 Assay for human SRY-box transcription factor (SOX) (AID 2282960). Particulars: HepG2 Attagene cis-factorial SOX reporter, mRNA; actives raise or lower the signal. Summed up: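 Using transiently transfected HepG2 cells, reporter transcription driven by cis elements was assessed 24 h after dosing. Signal was fluorescence of capillary-separated RT-PCR products, with DMSO defining baseline activity.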

Experiment [16] concerns the target Transcription factor Sp1 (Homo sapiens) (UniProt P08047). Put plainly: ATG_Sp1_CIS: Attagene CIS-FACTORIAL HepG2 Assay for human Specificity Protein 1 (Sp1) (AID 2282961). The note with it: HepG2 Sp1 cis-reporter transcription, actives raise or lower the signal. The method, boiled down:
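After transient transfection of HepG2 cells with cis-promoter reporter units and 24 h chemical treatment, reporter transcripts were quantified by RT-PCR and capillary electrophoresis fluorescence. Gain- and loss-of-signal fitted against DMSO.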

The nature of experiment [17]: ATG_SREBP_CIS: Attagene CIS-FACTORIAL HepG2 Assay for human Sterol Regulatory Element Binding (SREBP) (AID 2282962). Particulars: HepG2 Attagene cis-factorial SREBP reporter, mRNA; actives raise or lower the signal. The method, boiled down: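 Transfected HepG2 (cis-regulated reporter library, endogenous TFs) → compound 24 h → total RNA → oligo(dT) RT → reporter-specific PCR → FAM primer extension, HpaI cut → CE fluorescence. Fit bidirectional vs DMSO.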

Experiment [18] has as its target Signal transducer and activator of transcription 3 (Homo sapiens) (UniProt P40763). The experiment is described as follows: ATG_STAT3_CIS: Attagene CIS-FACTORIAL HepG2 Assay for human Signal Transducer and Activator of Transcription 3 (STAT3) (AID 2282963). Particulars: HepG2, Attagene cis-factorial STAT3 reporter transcription; actives raise or lower the signal. Summed up:
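HepG2 cells transiently transfected with cis-element-driven multiple reporter transcription units; after 24 h chemical exposure, reporter mRNA measured by RT-PCR, 6-FAM primer-extension labelling, HpaI digestion and capillary electrophoresis. Bidirectional fitting versus DMSO baseline.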

Experiment [19] is described as follows: ATG_TA_CIS: Attagene CIS-FACTORIAL HepG2 Assay for human TA Basal Promoter (AID 2282964). Particulars: HepG2 Attagene CIS-factorial TA basal promoter reporter; actives raise or lower the signal. Summed up:
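Transfected HepG2, 24 h compound exposure; RNA → RT-PCR → FAM primer extension → HpaI cut → CE fluorescence. Gain/loss-of-signal fitted against DMSO negative control. Background-control readout.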

A short description of experiment [20]: ATG_TCF_b_cat_CIS: Attagene CIS-FACTORIAL HepG2 Assay for human T-Cell-Factor with beta-catenin (TCF/b-cat) (AID 2282965). The note with it: HepG2 TCF/beta-catenin cis-reporter transcription, actives raise or lower the signal. Summed up:
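HepG2 cells transiently transfected with multiple cis-promoter-regulated reporter transcription units, so endogenous transcription factor activity is measured. Reporter mRNA read 24 hours after dosing by RT-PCR, fluorescent labelling and capillary electrophoresis; bidirectional fitting against DMSO.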

A word on the AC50: it is the midpoint of the concentration-response curve, whichever way the signal moves.

Paired box protein Pax-6 (Homo sapiens), sequence (P26367 whole entry, looked up): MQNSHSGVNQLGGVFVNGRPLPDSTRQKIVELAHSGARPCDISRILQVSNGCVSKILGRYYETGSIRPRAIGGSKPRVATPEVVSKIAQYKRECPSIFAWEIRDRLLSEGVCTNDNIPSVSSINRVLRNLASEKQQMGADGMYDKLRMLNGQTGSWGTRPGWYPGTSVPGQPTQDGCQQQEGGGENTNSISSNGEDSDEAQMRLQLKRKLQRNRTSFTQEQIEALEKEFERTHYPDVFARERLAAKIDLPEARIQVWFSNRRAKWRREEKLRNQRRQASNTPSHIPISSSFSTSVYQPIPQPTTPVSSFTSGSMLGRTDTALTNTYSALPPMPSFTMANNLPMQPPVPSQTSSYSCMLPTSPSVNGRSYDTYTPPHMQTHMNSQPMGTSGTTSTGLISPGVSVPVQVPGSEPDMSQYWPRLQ
Hepatocyte nuclear factor 6 (Homo sapiens), sequence (Q9UBC0 whole entry, looked up, the tested form may be a part): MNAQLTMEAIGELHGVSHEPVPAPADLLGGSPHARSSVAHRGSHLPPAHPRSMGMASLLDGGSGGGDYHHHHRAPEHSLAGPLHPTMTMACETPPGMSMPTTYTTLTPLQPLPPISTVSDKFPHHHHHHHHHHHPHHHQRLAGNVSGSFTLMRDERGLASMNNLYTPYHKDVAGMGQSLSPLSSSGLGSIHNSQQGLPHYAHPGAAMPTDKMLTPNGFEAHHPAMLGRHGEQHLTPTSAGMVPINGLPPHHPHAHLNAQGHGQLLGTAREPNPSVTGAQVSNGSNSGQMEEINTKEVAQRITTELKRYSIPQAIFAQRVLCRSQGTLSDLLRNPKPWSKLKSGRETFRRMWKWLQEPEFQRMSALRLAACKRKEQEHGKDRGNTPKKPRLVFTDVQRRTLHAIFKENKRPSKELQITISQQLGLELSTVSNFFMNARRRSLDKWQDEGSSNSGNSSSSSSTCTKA
Signal transducer and activator of transcription 3 (Homo sapiens), sequence (P40763 whole entry, looked up): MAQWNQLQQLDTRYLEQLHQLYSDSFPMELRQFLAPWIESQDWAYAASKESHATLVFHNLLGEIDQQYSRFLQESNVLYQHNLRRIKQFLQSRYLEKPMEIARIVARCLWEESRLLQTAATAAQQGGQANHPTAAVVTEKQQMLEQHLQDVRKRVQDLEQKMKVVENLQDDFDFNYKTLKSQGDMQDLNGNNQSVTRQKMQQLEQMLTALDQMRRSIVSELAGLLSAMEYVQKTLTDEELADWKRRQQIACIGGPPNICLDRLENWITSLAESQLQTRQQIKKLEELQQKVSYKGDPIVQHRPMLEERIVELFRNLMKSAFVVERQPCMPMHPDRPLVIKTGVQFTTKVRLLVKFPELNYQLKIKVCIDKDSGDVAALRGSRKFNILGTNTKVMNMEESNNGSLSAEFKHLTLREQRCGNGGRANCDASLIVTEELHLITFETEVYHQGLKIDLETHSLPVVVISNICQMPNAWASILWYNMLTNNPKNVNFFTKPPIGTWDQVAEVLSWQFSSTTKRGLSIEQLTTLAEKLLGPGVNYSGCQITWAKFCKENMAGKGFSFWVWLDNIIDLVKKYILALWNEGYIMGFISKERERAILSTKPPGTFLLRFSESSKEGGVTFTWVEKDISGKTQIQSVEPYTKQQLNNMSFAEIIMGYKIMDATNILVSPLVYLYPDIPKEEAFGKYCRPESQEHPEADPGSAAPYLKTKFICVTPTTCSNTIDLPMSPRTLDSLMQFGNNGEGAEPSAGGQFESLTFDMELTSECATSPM
Transcription factor Sp1 (Homo sapiens), sequence (P08047 whole entry, looked up): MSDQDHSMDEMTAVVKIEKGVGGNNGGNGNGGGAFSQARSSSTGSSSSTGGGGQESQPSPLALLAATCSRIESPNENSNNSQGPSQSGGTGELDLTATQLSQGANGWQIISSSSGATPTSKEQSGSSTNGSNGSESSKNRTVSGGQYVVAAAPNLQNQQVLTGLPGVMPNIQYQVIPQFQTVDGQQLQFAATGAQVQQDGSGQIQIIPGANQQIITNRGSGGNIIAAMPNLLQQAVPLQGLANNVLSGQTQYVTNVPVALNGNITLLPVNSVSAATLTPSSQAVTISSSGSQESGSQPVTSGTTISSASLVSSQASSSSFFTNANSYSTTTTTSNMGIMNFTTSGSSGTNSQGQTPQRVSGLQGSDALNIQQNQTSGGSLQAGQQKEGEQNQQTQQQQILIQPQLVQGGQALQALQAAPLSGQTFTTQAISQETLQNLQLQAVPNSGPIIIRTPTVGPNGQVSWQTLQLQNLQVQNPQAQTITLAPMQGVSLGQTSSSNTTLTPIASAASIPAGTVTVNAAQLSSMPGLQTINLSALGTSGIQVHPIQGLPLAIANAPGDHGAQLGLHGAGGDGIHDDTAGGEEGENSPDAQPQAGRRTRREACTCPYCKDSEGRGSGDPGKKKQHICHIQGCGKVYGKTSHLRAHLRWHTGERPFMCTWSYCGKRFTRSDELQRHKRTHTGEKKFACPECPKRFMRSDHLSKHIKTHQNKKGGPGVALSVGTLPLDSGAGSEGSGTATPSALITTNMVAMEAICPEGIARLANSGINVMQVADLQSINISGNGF
Hypoxia-inducible factor 1-alpha (Homo sapiens), sequence (Q16665 whole entry, looked up): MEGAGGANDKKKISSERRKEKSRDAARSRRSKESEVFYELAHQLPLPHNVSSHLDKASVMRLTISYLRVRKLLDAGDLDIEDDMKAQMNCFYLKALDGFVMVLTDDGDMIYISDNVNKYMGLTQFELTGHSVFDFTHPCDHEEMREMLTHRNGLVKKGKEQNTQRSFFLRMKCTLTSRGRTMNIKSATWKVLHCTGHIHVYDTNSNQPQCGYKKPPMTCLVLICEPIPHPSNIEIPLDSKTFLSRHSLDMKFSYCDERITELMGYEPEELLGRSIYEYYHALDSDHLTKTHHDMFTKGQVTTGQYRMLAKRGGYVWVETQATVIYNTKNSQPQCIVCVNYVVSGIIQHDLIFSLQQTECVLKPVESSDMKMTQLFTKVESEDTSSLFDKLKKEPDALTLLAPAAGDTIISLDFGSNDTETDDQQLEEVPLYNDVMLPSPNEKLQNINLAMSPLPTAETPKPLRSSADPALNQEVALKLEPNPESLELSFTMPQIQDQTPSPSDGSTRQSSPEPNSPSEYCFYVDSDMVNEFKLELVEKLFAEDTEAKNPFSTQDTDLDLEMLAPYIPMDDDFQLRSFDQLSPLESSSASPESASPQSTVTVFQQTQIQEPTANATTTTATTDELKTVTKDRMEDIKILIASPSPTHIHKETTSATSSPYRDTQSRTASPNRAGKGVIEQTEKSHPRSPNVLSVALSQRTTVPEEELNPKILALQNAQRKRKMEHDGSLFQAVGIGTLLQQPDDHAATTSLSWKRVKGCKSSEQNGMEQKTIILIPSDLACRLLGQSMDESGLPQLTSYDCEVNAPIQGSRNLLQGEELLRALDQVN
Heat shock factor protein 1 (Homo sapiens), sequence (Q00613 whole entry, looked up, the tested form may be a part): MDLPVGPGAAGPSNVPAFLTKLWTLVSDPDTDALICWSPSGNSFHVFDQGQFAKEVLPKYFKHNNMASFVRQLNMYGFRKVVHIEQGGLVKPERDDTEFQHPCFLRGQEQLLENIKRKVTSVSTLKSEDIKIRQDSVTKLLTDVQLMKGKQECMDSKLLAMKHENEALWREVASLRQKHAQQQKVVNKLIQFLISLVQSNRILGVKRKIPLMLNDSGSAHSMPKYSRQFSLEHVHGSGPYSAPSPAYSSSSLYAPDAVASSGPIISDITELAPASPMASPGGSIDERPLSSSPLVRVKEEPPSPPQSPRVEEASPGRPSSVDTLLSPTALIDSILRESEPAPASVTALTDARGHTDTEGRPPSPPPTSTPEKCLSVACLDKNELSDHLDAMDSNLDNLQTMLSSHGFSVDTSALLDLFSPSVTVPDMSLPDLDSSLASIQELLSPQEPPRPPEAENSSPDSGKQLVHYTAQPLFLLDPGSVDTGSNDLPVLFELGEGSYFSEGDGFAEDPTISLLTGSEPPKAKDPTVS

As to `CCCN(CCOc1c(Cl)cc(Cl)cc1Cl)C(=O)n1ccnc1`, the outcome in experiment [1], in experiment [2], in experiment [3], in experiment [4], in [5] and in experiment [6] was inactive. Further, the compound was classed as inactive in experiment [7], in experiment [8], in experiment [9], in [10], in experiment [11] and in experiment [13]. The call in experiment [14], in experiment [15], in experiment [16], in [17], in experiment [18] and in [19] was inactive. The compound was called inactive in experiment [20]. Moreover, the concentration at half-maximal activity (AC50) is 2.61 µM (active) in experiment [8]; 18.6 µM (active) in [9]; 2.92 µM (active) in experiment [10]; 828 nM (active) and 60.9 µM (active) in [12]; 4.43 µM (active) in experiment [16]; 11.1 µM (active) in experiment [17].
For the compound `O=[N+]([O-])c1c(Cl)c(Cl)c(Cl)c(Cl)c1Cl`, the outcome in [1], in experiment [2], in [3], in experiment [4], in experiment [5] and in [7] was inactive. Moreover, the outcome in experiment [10], in experiment [12], in [15], in experiment [16], in [17] and in experiment [18] was inactive. The compound was called inactive in experiment [19]. Moreover, the AC50 in experiment [6] is 37.6 µM (active); in experiment [8], 80.8 µM (active); in [9] it was 50 µM (active); in experiment [11], 50 µM (active); in [13] it was 2.32 µM (active); in [14] it was 10.7 µM (active). Further, the AC50 in experiment [20] is 29 µM (active).
Regarding `CC(C)(C)C(O)/C(=C\c1ccc(Cl)cc1Cl)n1cncn1` (stereo not given), the compound was classed as inactive in [1], in experiment [2], in experiment [3], in experiment [4], in experiment [5] and in experiment [6]. Also, the compound was classed as inactive in experiment [7], in experiment [8], in experiment [10], in [11], in experiment [13] and in experiment [14]. The compound was classed as inactive in experiment [15], in experiment [16], in experiment [17], in [18], in [19] and in experiment [20]. Moreover, the AC50 in [9] and in [12] was 5 µM (active) in each case.
